# Compound activity from PubChem BioAssay.
# NR3A LBD binder = binders of NR3A ligand-binding domain, primary screen, biophysical, differential scanning fluorimetry, uHTS. Glutamate receptor ionotropic, NMDA 3A (GRIN3A) ligand-binding domain. NR3A LBD differential scanning fluorimetry, Tm shift; 0% = protein alone, 100% = glycine-bound protein. Tm shift relative to glycine control, % at 25 µM. actives 2.5% (n = 340,000). AID 1259313, 2017;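 active means melting temperature shift of at least 10% of the positive control shift, at one fixed dose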
# proKLK7 act = proKLK7 zymogen activators, primary screen, biochemical, fluorescence intensity. actives 0.9% (n = 370,000). activation, % at 7 µM. purified proKLK7, EDANS-DABCYL substrate fluorescence; 100% is mature enzyme control, 0% vehicle. Kallikrein-7 (Homo sapiens), P49862;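 active means activation above the mean of all tested compounds plus 3 SD, computed per campaign excluding outliers beyond control limits, cut at about 13% in these data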
# ADAM10 inh = human ADAM10 inhibitors, primary screen, biochemical, QFRET, HTS; Disintegrin and metalloproteinase domain-containing protein 10 (Homo sapiens), O14672; recombinant ADAM10, EDANS/DABCYL FRET peptide cleavage, 3 h; inhibition, % at 7 µM; actives 0.62% (n = 370,000); AID 720582, 2013;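 active means inhibition above a per-campaign cutoff equal to the mean of compounds falling between control-based bounds plus 3 SD, cut at about 20% in these data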;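 further: 0% = DMSO wells while the 100% control is not disclosed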
# FAS TE block = FAS thioesterase domain inhibitors, primary screen, biochemical, fluorescence intensity, uHTS. recombinant FAS-TE, OMFH fluorogenic substrate, fluorescence endpoint. actives 0.67% (n = 360,000). inhibition, % at 15 µM. Fatty acid synthase (Homo sapiens), P49327;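 active means compounds whose normalised, plate-corrected inhibition of enzyme fluorescence in the single-dose primary screen is 50% or more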;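 further: 0% = DMSO with enzyme and 100% = substrate without enzyme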
# ADAM17 inh = ADAM17 inhibitors, primary screen, biochemical, QFRET; AID 720648, 2013; Disintegrin and metalloproteinase domain-containing protein 17 (Homo sapiens), P78536; recombinant ADAM17, EDANS/DABCYL FRET peptide cleavage; inhibition, % at 6.95 µM; actives 0.83% (n = 370,000);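 active means inhibition above the mean of compounds lying between control limits plus 3 SD, set per campaign, cut at about 8.5% in these data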;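 further: 0% = DMSO-only wells as the low control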
# Target sequence (P78536 215-824 limits assumed): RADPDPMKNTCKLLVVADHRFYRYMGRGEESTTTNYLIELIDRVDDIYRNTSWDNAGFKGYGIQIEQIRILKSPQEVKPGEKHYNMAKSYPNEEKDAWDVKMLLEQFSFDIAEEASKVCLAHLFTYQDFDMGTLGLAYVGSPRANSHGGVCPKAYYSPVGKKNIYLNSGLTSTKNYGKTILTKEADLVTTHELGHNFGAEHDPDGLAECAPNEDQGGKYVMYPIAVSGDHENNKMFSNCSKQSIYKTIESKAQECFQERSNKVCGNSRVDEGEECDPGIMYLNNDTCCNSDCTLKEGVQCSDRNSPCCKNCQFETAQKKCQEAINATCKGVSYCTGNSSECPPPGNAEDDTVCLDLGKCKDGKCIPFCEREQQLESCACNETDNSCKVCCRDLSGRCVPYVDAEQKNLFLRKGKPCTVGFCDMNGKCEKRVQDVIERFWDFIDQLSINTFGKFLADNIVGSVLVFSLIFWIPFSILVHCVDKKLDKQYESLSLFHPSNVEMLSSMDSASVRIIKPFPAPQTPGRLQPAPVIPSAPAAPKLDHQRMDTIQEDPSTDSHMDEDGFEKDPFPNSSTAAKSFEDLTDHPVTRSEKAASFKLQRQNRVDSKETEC
# ADAM10 ctr = ADAM10 inhibitors, counter-screen for ADAM17 exosite inhibitor project, biochemical, FRET, human ADAM10. shares compounds with ADAM17 inh. recombinant ADAM10, EDANS/DABCYL FRET peptide cleavage, 3 h. inhibition, % at 6.95 µM. actives 47% (n = 2,900). AID 743256, 2014;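 active means mean inhibition over the triplicate runs exceeds the activity threshold set in the earlier primary screen, cut at about 20% in these data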;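 further: 0% = DMSO wells and 100% = marimastat wells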
# ADAM17 confirm = ADAM17 inhibitors, hit retest, confirmation, biochemical, QFRET peptide cleavage | shares compounds with ADAM17 inh | actives 65% (n = 2,900) | recombinant ADAM17, EDANS/DABCYL QFRET peptide cleavage | inhibition, % at 6.95 µM;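 active means mean inhibition across replicates above the hit cutoff set in the primary screen, cut at about 8.5% in these data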;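 further: 0% = DMSO wells and 100% = marimastat wells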
# Starred values were filed as active, the others as inactive; x = not tested or not shown. A selection: hits, their analogues and other compounds. The true share with any hit is near 4.6%.
SMILES,NR3A LBD binder,proKLK7 act,ADAM10 inh,FAS TE block,ADAM17 inh,ADAM10 ctr,ADAM17 confirm
O=C(CCc1ccccc1)N[C@H]1[C@H](OC(=O)c2cnccn2)CCC[C@@]12C(=O)N(Cc1ccccc1)c1ccccc12,x,1.1,8.4,x,0.6,x,x
CCCCC1CCC(C(=O)N(CCOC)c2c(N)n(CC(C)C)c(=O)[nH]c2=O)CC1 (stereo not given),-2.1,0.1,-9.1,-9.0,9.3*,2.9,4.0
O=C(OCc1ccccc1)N1CCC2CC1c1ccc(N3CCN(Cc4ccccc4)CC3)cc12 (stereo not given),x,0.0,1.3,x,6.1,x,x
Cc1ccc(CSc2nnc(-c3ccccc3)n2Cc2ccco2)cc1,x,-0.3,2.1,x,0.1,x,x
Cc1cc(C)c(S(=O)(=O)N2C[C@H]3CON(C)[C@H]3C[C@H]2c2ccc(-n3ccnc3)cc2)c(C)c1,x,0.6,-13.0,x,-7.4,x,x
CCOC(=O)N1CCN(S(=O)(=O)c2ccc(C(=O)NNc3nc4c(C)cc(C)cc4s3)cc2)CC1,0.1,-1.4,15.9,3.0,9.7*,28.8*,22.8*
CSCCC(NS(=O)(=O)c1ccc(Cl)cc1)C(=O)OCC(=O)c1c(C)[nH]c2ccccc12 (stereo not given),17.5*,-0.5,19.7,31.6,9.7*,29.4*,17.5*
COc1ccc(CCNS(=O)(=O)c2ccc(N3CCCC3=O)cc2)cc1,1.3,-0.3,11.9,-2.5,11.6*,-4.4,-1.9
COc1cc(/C=C2/NC(=O)N(Cc3ccccc3F)C2=O)cc(OC)c1O,1.4,-1.9,-15.0,-3.9,-0.7,x,x
Cc1ccccc1NC(=O)c1cccc(C(F)(F)F)c1,0.0,-0.5,6.9,-2.6,2.3,x,x
COc1ccc(-c2c(C(=O)c3ccccc3)[nH]c(N)c2C(=O)NCCc2c[nH]c3ccccc23)cc1,x,0.1,-10.4,x,-0.3,x,x
CC1(C(=O)NS(=O)(=O)c2ccc(C#N)cc2)CCN1C(=O)CCc1ccc(Cl)cc1Cl (stereo not given),x,0.0,-5.1,42.1,-2.3,x,x
CCCCS(=O)(=O)N1CCCc2nc(-c3ccc(Br)cc3)ccc21,x,-0.6,1.8,x,-0.8,x,x
O=C(NCCC1CCCCN1S(=O)(=O)c1ccccc1)C(=O)Nc1ccc(F)cc1 (stereo not given),2.5,-0.5,-11.2,21.3,9.7*,11.3,7.9
CCOc1cc(/C=N/NC(=O)c2ccc3c(c2)OCCO3)cc(Br)c1O,-3.0,0.0,-5.7,1.6,23.3*,-18.7,1.3
N#C/C(=N/Nc1ccc([N+](=O)[O-])cc1)C(=N)N1CCCCC1,0.3,0.0,0.3,9.0,1.3,x,x
O=C(CSc1cccc(C(F)(F)F)c1)NC(=O)c1ccccc1,2.8,0.0,5.7,-2.4,8.7*,0.3,6.2
COc1ccc(NC(=O)c2ccco2)cn1,-1.5,0.0,-5.8,-4.7,-2.6,x,x
COc1cccc(-c2cccc(-c3nc(C(=O)NCc4ccc5c(c4)OCO5)cc4c3[C@H](CCO)N(S(=O)C(C)(C)C)C4)c2)c1 (stereo not given in full),x,0.7,16.3,-7.0,19.0*,12.7,10.3*
O=C(/C=C/c1ccc(Br)cc1)c1ccc(NC2=NCCCS2)cc1,-7.0,-2.7,14.0,7.2,8.8*,25.7*,13.0*
O=C(NC1CCCC1)[C@@H]1CCCN1C(=O)[C@@H](NC(=O)N1CCOCC1)c1ccccc1,x,-0.3,-1.6,x,1.3,x,x
Cc1ccc(CNC(=O)C(=O)NCCC2CCCCN2S(=O)(=O)c2ccc(C)cc2)cc1 (stereo not given),-0.6,0.4,19.0,24.8,13.1*,5.6,1.5
N#CC1(Cc2ccccc2Cl)c2ccccc2C=CN1C(=O)c1ccccc1 (stereo not given),0.9,-4.7,15.0,31.3,11.4*,14.4,9.3*
COc1ccccc1-c1cc(C(=O)Nc2sc3c(c2C#N)CCC(C)C3)c2ccccc2n1 (stereo not given),3.9,0.2,-7.8,41.9,9.9*,-33.6,2.3
Cn1nc(C(F)(F)F)c(C(=O)Nc2ccc(F)cc2F)c1Sc1cccc(C(F)(F)F)c1,-8.9,-0.6,14.6,29.1,9.8*,10.3,8.4
SMILES,NR3A LBD binder,proKLK7 act,ADAM10 inh,FAS TE block,ADAM17 inh,ADAM10 ctr,ADAM17 confirm
CCn1c2ccccc2c2cc(NC(=O)COC(=O)c3ccccc3O)ccc21,-2.2,0.2,2.7,8.3,-3.5,x,x
CC(C)COc1cccc(C(=O)Nc2ccc(S(=O)(=O)N3CCOCC3)cc2)c1,-1.1,0.5,14.0,26.4,9.1*,26.8*,17.2*
CNC(=O)c1ccccc1Sc1ccccc1C#N,0.2,-0.8,9.0,-1.6,-0.8,x,x
O=C(Nc1cccc(C(=O)N2CCOCC2)c1)c1ccccc1,-0.1,-0.3,-2.4,-10.0,-1.7,x,x
Cc1ccc(NC(=O)OC2CCC23CCCCC3)cc1 (stereo not given),x,-0.2,-4.5,x,1.5,x,x
NS(=O)(=O)c1cc(C(=O)OCC(=O)Nc2ccc(Cl)cc2[N+](=O)[O-])ccc1Cl,-5.7,0.2,2.3,12.7,1.2,x,x
C[C@H]1[C@@H](OC(=O)Oc2ccc([N+](=O)[O-])cc2)CC[C@@]23CCCN2C(=O)CCC[C@@H]13,x,x,-4.6,x,-5.5,x,x
CCCCN1CCN(C(=O)Cn2c(=O)c3ccccc3n(CC)c2=O)CC1,x,-0.3,-7.5,x,3.6,x,x
Oc1c(C(Nc2ccccn2)c2cccnc2)cc(Cl)c2cccnc12 (stereo not given),-4.5,-0.1,13.7,-0.8,10.8*,26.4*,15.6*
O=C(N[C@H](C(=O)N1CCC[C@H]1C(=O)NCc1ccccc1)c1ccccc1)c1ccc(Cl)c(Cl)c1,x,1.9,6.8,x,1.9,x,x
O=C(NCCOCC(F)(F)C(F)F)c1cc(F)c(F)cc1Cl,-0.5,-0.1,8.7,-2.8,8.7*,-7.4,1.5
